From PubChem BioAssay AID1650 (Southern Research Specialized Biocontainment Screening …, 2009) come the findings set out here.

Potency and affinity values are given separately. The source made the active and inactive calls. Entries that show only a call come without a potency. The rule behind the calls is not given here.

The nature of the assay: mammalian cell viability reduction – secondary assay, cytotoxicity control for West Nile virus antiviral project, dose response (AID 1650). The settings on record: Mammalian host cell viability, cytotoxicity counter-screen; series mostly up to 10 µM. For orientation: Counterscreens check selectivity or assay interference.
With `O=C(Nc1cccc(Cl)c1)Nc1cc(S(=O)(=O)N2CCCCC2)ccc1Cl`, the molecule was called inactive.

For `COc1ccc(-c2csc(N(CCCN(C)C)C(=O)c3ccccc3Cl)n2)cc1`, the call was inactive.

As to `CN1CCN(C(=O)CCN2C(=O)/C(=C/c3ccc(F)cc3)SC2=S)CC1`, the call was inactive.

Consider `CC(C)C(C(=O)Nc1ncn[nH]1)N1C(=O)c2ccccc2C1=O` (centres undefined), for which the result was inactive.

With `O=C1OC(N2CCN(Cc3ccccc3)CC2)c2ccccc21` (centres undefined), the result was inactive.

Turning to `COc1ccc(N2C(=O)C(C)(C)C2c2c(O)ccc3ccccc23)cc1` (centres undefined), the call was inactive.

`O=C(CNC(=S)N(Cc1ccccc1F)C1CCCCC1)NCC1CCCO1` (centres undefined): the call was inactive.

`Cn1cc([N+](=O)[O-])c(C(=O)Nc2ccn(C34CC5CC(CC(C5)C3)C4)n2)n1`: the molecule was classed as inactive.

As for `CC/C(=C(\c1ccc(O)cc1)c1ccc(OCCN(C)C)cc1)c1ccccc1`, the molecule was classed as inactive.

Turning to `Cn1cnc([N+](=O)[O-])c1Oc1cccc2ccccc12`, the outcome was inactive.

Turning to `CCCCCCOC(=O)C(C#N)c1nc2ccccc2nc1N1CCN(C)CC1` (centres undefined), the molecule was called inactive.

In the case of `COc1ccccc1NS(=O)(=O)c1cccc(NC(=O)Nc2ccc(Cl)cc2)c1`, the molecule was called inactive.

As to `CN(Cc1ccccc1)c1nc(N)c([N+](=O)[O-])c(Nc2cccc(F)c2)n1`, the outcome was inactive.

Consider `OCCN(CCO)CC(O)COc1ccc(C23CC4CC(CC(C4)C2)C3)cc1` (centres undefined), for which the outcome was inactive.

With `COc1cc(C(CCN2CCCC(C)C2)c2c(OC)cc(OC)c3c(-c4ccccc4)cc(=O)oc23)cc(OC)c1OC` (centres undefined), the call was inactive.

For the molecule `CCOc1ccc(NC(=NCc2ccc3c(c2)OCO3)SC2CC(=O)N(c3ccc(OCC)cc3)C2=O)cc1` (centres undefined), the molecule was classed as inactive.

`CCCc1nc([N+](=O)[O-])c(S(=O)(=O)c2ccccc2)n1CC(C)C`: the outcome was inactive.

Take `Cc1ccc(S(=O)(=O)N(C)C)cc1NC(=O)c1cncc(Br)c1`: the molecule was classed as inactive.

In the case of `Cc1c(/C=N/NC(=O)C(C)(C)Oc2ccc(Cl)cc2)cnn1C`, the call was inactive.

For `Cc1ccc(OCC(O)Cn2c(=N)n(CCN3CCCCC3)c3ccccc32)cc1` (centres undefined), the molecule was called inactive.

As to `O=C(c1ccc2c(=O)n(Cc3ccc4c(c3)OCO4)c(=O)[nH]c2c1)N1CCN(c2ccccc2)CC1`, the molecule was classed as inactive.

Regarding `Cc1cc(C)c(-c2csc(NC(=O)/C=C/c3cccs3)n2)c(C)c1`, the outcome was inactive.

For `Cc1ccc(S(=O)(=O)NCc2ccc(C(=O)NCCCN3CCC(Cc4ccccc4)CC3)cc2)cc1`, the outcome was inactive.

`COC(=O)c1c(NC(=O)CCS(=O)(=O)c2ccccc2)sc2c1CCN(C)C2`: the call was inactive.
